PubChem BioAssay (Tox21)
Inconclusive results are not listed. Calls of active or inactive are those of the source. The call rests on the fitted dose curve; in most records, active means well fitted inhibition curve with a large enough effect in the repeat runs; inconclusive means weak or mixed curves, or effect the other way; inactive means no such curve, though single readings can be large or run the other way.

target: Androgen receptor (Homo sapiens) (UniProt P10275); experiment: qHTS assay to identify small molecule antagonists of the androgen receptor (AR) signaling pathway using the MDA cell line (AID 743042; further: nearly all actives have a fitted effect of over 55% in size); settings: MDA-kb2 AR-luc, MMTV luciferase, R1881 antagonist, 16 h; series mostly up to 70.3 µM; activity change, negative = inhibition: at the top concentration
Sequence (P10275 whole entry, looked up): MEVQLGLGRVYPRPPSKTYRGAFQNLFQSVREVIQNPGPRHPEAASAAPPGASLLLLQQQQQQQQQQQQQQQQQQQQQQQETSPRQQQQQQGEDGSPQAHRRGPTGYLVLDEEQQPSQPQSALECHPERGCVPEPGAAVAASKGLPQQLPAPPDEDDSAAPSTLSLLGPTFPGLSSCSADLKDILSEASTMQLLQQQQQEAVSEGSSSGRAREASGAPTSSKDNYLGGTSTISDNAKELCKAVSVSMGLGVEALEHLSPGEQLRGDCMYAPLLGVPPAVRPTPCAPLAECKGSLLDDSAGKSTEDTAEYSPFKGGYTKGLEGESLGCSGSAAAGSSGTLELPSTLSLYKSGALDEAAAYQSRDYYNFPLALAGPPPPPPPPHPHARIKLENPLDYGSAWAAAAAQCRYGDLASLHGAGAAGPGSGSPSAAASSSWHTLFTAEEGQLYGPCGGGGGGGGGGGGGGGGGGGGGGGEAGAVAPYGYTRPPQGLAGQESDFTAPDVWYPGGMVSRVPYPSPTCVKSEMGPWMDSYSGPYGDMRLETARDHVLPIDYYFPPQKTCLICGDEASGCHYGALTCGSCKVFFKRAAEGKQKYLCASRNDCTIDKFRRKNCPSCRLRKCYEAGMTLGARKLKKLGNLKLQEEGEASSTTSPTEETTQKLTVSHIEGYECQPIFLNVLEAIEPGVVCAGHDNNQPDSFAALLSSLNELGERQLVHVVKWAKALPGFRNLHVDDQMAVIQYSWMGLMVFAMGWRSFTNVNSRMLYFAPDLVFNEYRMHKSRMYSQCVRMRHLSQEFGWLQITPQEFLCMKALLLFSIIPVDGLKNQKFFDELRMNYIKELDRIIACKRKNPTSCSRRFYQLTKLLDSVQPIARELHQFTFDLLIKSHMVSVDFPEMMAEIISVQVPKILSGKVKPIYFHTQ
Procedure, shortened: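 Antagonist mode: compounds plus R1881 agonist added to MDA-kb2 AR-luc cells, incubated 16 h at 37C. Luciferase reporter luminescence quantified, with multiplexed CellTiter-Fluor readout for cell viability.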
On the % scale 0 is the no-effect control and ±100 the full control effect.

Structure (SMILES) | activity change, negative = inhibition
CC(CO)Oc1ccccc1 (stereo not given) | 0.434% [at 95 µM] (inactive)
NC(=S)NC(N)=S | 2.2% (inactive)
Cc1ccc(C)cc1 | 3.64% (inactive)
CCCCC(CC)CN1CN(CC(CC)CCCC)CC(C)(N)C1 (stereo not given) | 12.5% [at 32.5 µM] (inactive)
CC(=O)c1ccc(C(C)=O)cc1 | 6.04% [at 95 µM] (inactive)
CCOC(=O)Cn1cccc1-c1nc(-c2ccc(OC)cc2)c(-c2ccc(OC)cc2)s1 | 4.88% (inactive)
O=C(/C=C/c1ccccc1)OC/C=C/c1ccccc1 | -7.87% (inactive)
CCCCCCCCCCOC(=O)c1ccccc1C(=O)OCCCCCCCC | 15.7% (inactive)
c1ccsc1 | 121% (inactive)
OC[C@H]1O[C@H](O[C@H]2O[C@H](CO)[C@@H](O)[C@H](O)[C@H]2O)[C@H](O)[C@@H](O)[C@@H]1O | 1.46% [at 95 µM] (inactive)
